Experimental findings from PubChem BioAssay (EPA / NIEHS) are described below.

Results filed as inconclusive are left out. Activity calls are given as the source filed them. How the source made its calls: active means hit-call score of the fitted dose curve at least 0.9, where 1 is the maximum; inconclusive means response in the unintended direction; inactive means score below 0.9.

The nature of the test: Tanguay_ZF_120hpf_JAW_legacy: (Legacy) Oregon State University Tanguay Lab 120 Hour Post-fertilization zebrafish Assay for Jaw Malformation (AID 2283638).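 On AC50: active means more embryos with jaw malformation than DMSO controls.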 As to the method: Tanguay_ZF_120hpf_legacy is a whole embryo, multiplexed endpoint assay using zebrafish larvae exposed for 120 hours post fertilization on a 96-well plate.Tanguay_ZF_120hpf_JAW_legacy is one of one assay component(s) measured or calculated from the Tanguay_ZF_120hpf_legacy assay. It is designed to make measurements of zebrafish development as detected with brightfield microscopy of developing zebrafish embryos.Data from the assay component Tanguay_ZF_120hpf_JAW_legacy was analyzed into 1 assay endpoints. This assay endpoint, Tanguay_ZF_120hpf_JAW_legacy, was analyzed in the positive analysis fitting direction relative to DMSO as the negative control and baseline of activity. Using a type of morphology reporter, gain-of-signal activity can be used to understand changes in developmentals as they relate to the whole embryo. To generalize the intended target to other relatable targets, this assay endpoint is annotated to the zebrafish development intended target family, where the subfamily is embryonic jaw development.
Zebrafish husbandry: Tropical 5D wild-type adult zebrafish were housed in at an approximate density of 1000 per 100 gallon tank at the Sinnhuber Aquatic Research Laboratory, Oregon State University, Corvallis, OR. Each tank was kept at standard laboratory conditions of 28C on a 14-h light/10-h dark photoperiod in fish water consisting of reverse osmosis water supplemented with a commercially available salt (Instant Ocean). Spawning funnels were placed into the tanks the night prior, and embryos were collected and staged. To increase bioavailability, the chorion was enzymatically removed using pronase (63.6mg/ml, >/= 3.5U/mg, Sigma-Aldrich: P5147) at 4 hours post fertilization (hpf) using a custom automated dechorionator.Chemical exposures: Six hpf dechorionated embryos were placed 1 embryo per well in a 96-well plate prefilled with 90 ul of EM using automated embryo placement systems (AEPS). Ten microliters of each row of dilution plate 2 was added to 2 exposure plates. The final DMSO concentration used was 0.64% (vol/vol). Thirty-two embryos were also exposed to 5uM trimethyltin chloride (positive control). Plates were sealed to prevent evaporation and foil covered to reduce light exposure and kept in a 28C incubator. Embryos were statically exposed until 120 hpf. At 24 hpf, embryos were assessed for photomotor response using a custom photomotor response analysis tool (PRAT) and for developmental toxicity endpoints (MO24: mortality at 24 hpf, DP: developmental progression, SM: spontaneous movement, and NC: notochord distortion). At 120 hpf, locomotor activity was measured using Viewpoint Zebralab and assessed for 18 endpoints. Zebrafish acquisition and analysis program (ZAAP), a custom program designed to inventory, acquire, and manage zebrafish data, was used to collect developmental endpoints as either present or absent (i.e., binary responses were recorded). If mortality occurred for an embryo (at either 24 or 120 hpf), the non-mortality endpoints were not measured.
In the case of `COC(=O)CCC(=O)OC`, the outcome was inactive.
On to `CC(C)c1cccc(C(C)C)c1`, for which the call was inactive.
Regarding `CN(C)CCCN(C)CCCN(C)C`, the molecule was classed as inactive.
Same read-out and setting: as for `CCCCC(CC)COC(=O)CCCCCCCC(=O)OCC(CC)CCCC` (stereo not given), the entry is “inactive”; as for `Cn1cnc2c1c(=O)[nH]c(=O)n2C`, “inactive”; as for `CC(N)=O`, “inactive”.
On to `Cc1cc(SC2=C(O)C[C@@](CCc3ccc(N)cc3)(C(C)C)OC2=O)c(C(C)(C)C)cc1CO`, for which the outcome was inactive.
For the molecule `CC(=O)O`, the molecule was classed as inactive.
`CC(C)COC(=O)CCCCC(=O)OCC(C)C`: the outcome was inactive.
For `COC(=O)CCCC(=O)OC`, the result was inactive.
With `CS(=O)(=O)c1ccc([C@@H](C[C@H]2CCC(=O)C2)C(=O)Nc2cnccn2)cc1Cl`, the call was inactive.
Still for that read-out and setting: as for `O=C1CCCCC1`, the entry is “inactive”.
Regarding `NC=O`, the outcome was inactive.
For the molecule `Cc1cn([C@H]2C=C[C@@H](CO)O2)c(=O)[nH]c1=O`, the outcome was inactive.
Consider `O=C1NC(=O)C(c2ccccc2)(c2ccccc2)N1`, for which the call was inactive.
Still for that read-out and setting: as for `Nc1nc(=S)c2[nH]cnc2[nH]1`, the entry is “inactive”.
Turning to `CN(C)C(=O)NC1(c2ccccc2)CCN(CCC[C@]2(c3ccc(Cl)c(Cl)c3)CCCN(C(=O)c3ccccc3)C2)CC1`, the result was inactive.
As to `NC(=Nc1ccccc1)Nc1ccccc1`, the call was inactive.
Consider `CC(C)NCC(O)c1ccc(O)c(O)c1` (stereo not given), for which the outcome was inactive.
`CCN(CC)CCOc1ccc(C(=C(Cl)c2ccccc2)c2ccccc2)cc1`: the outcome was inactive.
For `CCCCCCCCCCCCCCOS(=O)(=O)O`, the concentration at half-maximal activity (AC50) (as a rule, the concentration giving half of the maximal activity seen) was 42.3 µM (active).
For `O=C(NS(=O)(=O)/C=C/c1cccs1)c1ccc(F)cc1Br`, the outcome was inactive.
For `CC(=O)CC(c1ccccc1)c1c(O)c2ccccc2oc1=O` (stereo not given), the outcome was inactive.
As to `CC(C)(C)c1ccccc1`, the AC50 is 4.3 µM (active).
Turning to `COc1ccc(OC(F)(F)F)cc1CN[C@H]1CCCN[C@H]1c1ccccc1`, the call was inactive.
Turning to `O=C(Oc1ccccc1)c1cccc(C(=O)Oc2ccccc2)c1`, the result was inactive.
The same measure, in the same setting: in the case of `N[C@@H](Cc1c[nH]c2ccccc12)C(=O)O` it was “inactive”; in that of `CC1(C)C(=O)NC(=O)N1CO`, “inactive”; in that of `Cc1ccc(-c2cc(C(F)(F)F)nn2-c2ccc(S(N)(=O)=O)cc2)cc1`, “inactive”.
On to `COc1ccc(C(=O)Nc2nc3ccccc3c(NCc3ccccc3)c2C#N)cc1`, for which the call was inactive.
Take `Cc1occc(=O)c1O`: the molecule was called inactive.
Regarding `C#CC(O)C(CC)CCCC` (stereo not given), the molecule was called inactive.
As for `O=C(N[C@@H](c1ccccc1)[C@@H]1CCCCN1)c1cccc(C(F)(F)F)c1Cl`, the call was inactive.
Turning to `OCC(CO)n1cnc(-c2ccc(F)cc2)c1-c1ccnc(Oc2ccccc2)n1`, the call was inactive.
The same measure, in the same setting: as for `CCCCCCCC(=O)OC`, the entry is “inactive”.
Consider `C/C=C/C=C/C(=O)O`, for which the result was inactive.
For `CCCCCCC(CCCCCCCCCCC(=O)OCC(COC(C)=O)OC(C)=O)OC(C)=O` (stereo not given), the molecule was called inactive.
Take `CN(C)CCCN1c2ccccc2Sc2ccc(Cl)cc21`: the molecule was called inactive.
For `CC(=O)OCC(COC(C)=O)OC(C)=O`, the molecule was classed as inactive.
On the same count and under the same terms, as for `CCCCc1nc2cccnc2n1Cc1ccc(-c2ccccc2-c2nnn[nH]2)cc1`, the entry is “inactive”.
